# DT40 TDP1 CPT: DT40-hTDP1 cell growth loss with CPT; chicken DT40 Tdp1-/-;hTDP1 cells + 20 nM CPT, ATP luminescence, 48 h; Potency, µM (doses to about 46.2 µM), for inactives: at the top dose activity change, negative = growth inhibition, usual class: inhibitors; 420,000 compounds, 12% hits; AID 686979; also: potency is read from the fitted curve at half-maximal effect; nearly all actives have a fitted effect of over 55% in size
#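 Cell growth measured by CellTiter-Glo luminescence after a minimum 48 h, 37 C compound exposure with 20 nM CPT in Tdp1-knockout DT40 cells stably expressing hTDP1, seeded 400/well; qHTS titration format.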
# HT1080 IDH1KD tx: HT-1080 IDH1 knockdown cell toxicity (counter line); HT-1080 IDH1 knockdown viability, ATP luminescence, 48 h; Potency, µM (series often up to 46.1 µM), without a hit: top-dose activity, negative = toxicity, most hits filed as cytotoxic; 360,000 compounds, 2% hits; AID 686971;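 also: potency is read from the fitted curve at half-maximal effect; 0% = DMSO wells and -100% = cell-free medium wells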
#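 After a 2 h attachment period, IDH1KD HT-1080 cells took pin-transferred compound for 48 h at 37 °C; ATP-based luminescence after 10 min room-temperature reagent incubation reported viability.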
# HT1080-NT tox: kills 2HG-producing HT-1080-NT fibrosarcoma cells. HT-1080-NT fibrosarcoma viability, CellTiter-Glo ATP luminescence, 48 h. Potency, µM (top dose mostly 46.1 µM), for inactives: at the highest dose activity, negative = less viability, most hits filed as cytotoxic. 360,000 compounds, 1.6% hits;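 also: NT is the 2HG producing partner of a matched IDH1 knockdown line; potency is read from the fitted curve at half-maximal effect; 0% = DMSO-treated cells and -100% = media-only wells without cells; nearly all actives have a fitted effect of over 55% in size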
#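 A 48-hour cytotoxicity screen used HT-1080-NT cells plated 2 hours before compound delivery. ATP-based CellTiter-Glo luminescence measured viability, normalized to DMSO and no-cell controls.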
# TDP1 cell noCPT: qHTS for Inhibitors of human tyrosyl-DNA phosphodiesterase 1 (TDP1): qHTS in cells in absence of CPT; 420,000 compounds, 15% hits; Potency, µM (highest dose often 46.2 µM), without a hit: top-dose activity change, negative = growth inhibition, usual class: inhibitors; DT40 Tdp1-/- hTDP1 cells, no CPT, ATP luminescence, 48 h; AID 686978, 2013; also: potency is read from the fitted curve at half-maximal effect; nearly all actives have a fitted effect of over 55% in size
#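 Chicken DT40 Tdp1-/- cells stably complemented with human TDP1 were seeded at 400 cells/well with DMSO in place of 20 nM camptothecin. After compound pinning, cells grew at least 48 hr at 37 °C; viability read by CellTiter-Glo luminescence.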
# IL1B secr inh: inhibitors of inflammasome signaling (IL-1 beta secretion); 360,000 compounds, 4.7% hits; THP-1 LPS/ATP IL-1B secretion, AlphaLISA, 16 h; stronger effect = lower value; activity change, % at 57.5 µM; in the data active = activity change below about -50%; inconclusive = mostly about -30% to -49%
#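 Secreted IL-1B measured by AlphaLISA bead assay after 16 h compound exposure of THP-1 cells; compounds (final up to 57.5 uM) added 1 h before LPS (250 ng/mL) and ATP (1.25 mM) stimulation; lower signal means less secretion.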
# The depositor's hits bear a star; ? = inconclusive; · = no result shown; [ ] = another dose, or the depositor's remark. A selection: hits, their analogues and other compounds. The true share with any hit is near 19%. Unless noted, calls follow the shape of the dose curve; as a rule, active = well fitted curve in the direction sought with a large enough effect; inconclusive = small, poorly fitted or top-dose-only effect, or another doubt; inactive = no such curve, though single readings can be large; an effect the other way counts as inactive or inconclusive. Unless noted, % is scaled to controls: 0 for no effect and ±100 for the full control effect.
SMILES,DT40 TDP1 CPT,HT1080 IDH1KD tx,HT1080-NT tox,TDP1 cell noCPT,IL1B secr inh
Cc1ccccc1Cn1c(=O)n(CCCC(=O)NCc2ccco2)c(=O)c2ccccc21,?,-1%,-17%,?,-5
Cc1ccc(C(NC(=O)C2CCN(Cc3ccc(Oc4ccccc4)cc3)CC2)c2ccccn2)cc1 (stereo not drawn),?,21µM*,15µM*,23µM*,·
CCN(CC(=O)Nc1c(F)cccc1F)C(=O)c1ccc(COc2ccccc2)cc1,?,1%,-1%,?,8
COc1ccc(CNc2nc(-c3ccco3)nn2C(=O)CC(C)C)cc1,-23%,·,·,-13%,·
Cc1ccc(-c2nc(N)sc2CC(=O)OCC(=O)NCC2CCCO2)cc1 (stereo not drawn),2%,2%,3%,7%,-8
CC(C)(C)N(CC(=O)NC1CCCCC1)C(=O)CS(=O)CC(=O)Nc1ccc(F)cc1 (stereo not drawn),-2%,13%,16%,-11%,5
CN(CC(=O)Nc1ccc(Cl)c(C(F)(F)F)c1)C(=O)CCCc1nc2ccccc2c(=O)[nH]1,12µM*,1%,-3%,12µM*,5
CC(C)C(=O)N1CCN(c2ccccc2NC(=O)c2cccc3ccccc23)CC1,?,-16%,-9%,16µM*,15
COc1cc(S(=O)(=O)Nc2ccc(C)cc2)ccc1N=Cc1c(C)[nH]n(-c2ccc(C)cc2)c1=O,-23%,?,?,13µM*,-7
CC(=O)Nc1cccc(-c2cc(NC(C)=O)c3ncc(-c4ccc(C(C)=O)cc4)n3c2)c1,5.2µM*,-25%,-22%,7.3µM*,0
CC(Sc1nc(C(C)(C)C)cc(-c2ccccc2)c1C#N)C(=O)Nc1ccccc1 (stereo not drawn),?,1%,3%,29µM*,23
COc1ccc(N(Cc2cc(=O)[nH]c3ccccc23)C(=O)C(C)C)cc1,4%,0%,-5%,-2%,54
O=[N+]([O-])c1ccc(-c2ccc(/C=N/Nc3nc(N4CCCCC4)nc(N4CCCCC4)n3)o2)cc1,?,4%,4%,21µM*,14
CC(C)=CCc1c(O)ccc2c1OC(c1ccc(O)c(O)c1)CC2=O (stereo not drawn),10µM*,-3%,-3%,13µM*,37
CCCn1c(=O)c2ccccc2n2c(Sc3nnnn3-c3ccccc3)nnc12,?,0%,-11%,23µM*,-8
Cc1ccc(C(=O)NCC(=O)OCc2cccc(Br)c2)cc1,6%,-1%,0%,6%,3
COc1ccc(-c2[nH]ncc2-c2ccc3c(c2)OCCO3)c(O)c1,4.6µM*,-21%,-10%,7.3µM*,7
O=[N+]([O-])c1cc(C(F)(F)F)ccc1NCCc1c[nH]c2ccc(O)cc12,?,13µM*,13µM*,?,-19
COc1ccc([C@H]2/C=C\CN(S(=O)(=O)c3ccc4ccccc4c3)[C@@H](C)C(=O)N2Cc2ccc(F)cc2)cc1,?,-2%,-4%,?,19
CC(=O)Nc1ccc(C(=O)CCl)cc1,1.5µM*,?,?,2.1µM*,-104*
CCOC(=O)c1c(-c2ccccc2)nnn1-c1nc(OC)nc(N2CCOCC2)n1,23µM*,8%,5%,16µM*,-17
CC(=O)c1ccc(-c2nc3c4ccccc4ccn3c2C(C)=O)o1,5%,16%,16%,-9%,50
Cc1cccc2cc(CN(Cc3ccco3)C(=O)c3cccs3)c(=O)[nH]c12,?,2%,0%,?,3
Cc1ccccc1Cn1ccc(NC(=O)c2nn3cccnc3c2Cl)n1,21µM*,11%,5%,?,-11
COc1ccc2oc(C(=O)NC3(C)CCS(=O)(=O)C3)c(C)c2c1 (stereo not drawn),-6%,18%,1%,-5%,5
SMILES,DT40 TDP1 CPT,HT1080 IDH1KD tx,HT1080-NT tox,TDP1 cell noCPT,IL1B secr inh
CN1C(=O)c2c(sc3c2CC(C)(C)SC3)N2CCN=C12,21µM*,-7%,-5%,21µM*,-8
COc1ccc(N2CCN(C(=S)Nc3ccc(F)cc3)CC2)cc1,1%,-1%,-5%,0%,-7
COCC1CCN(C(=O)c2cc(COc3ccc4ncccc4c3)on2)CC1,3.7µM*,-15%,-2%,8.2µM*,33
COc1ccc(CCNC(=O)c2cc(-c3ccccc3)c(N3CCOCC3)s2)cc1OC,21µM*,-22%,-24%,16µM*,-11
COC(=O)c1cc(NC(=O)c2nn(C)c3c2CSc2ccccc2-3)cc(C(=O)OC)c1,6%,·,·,5%,·
Cc1ccc(C)c(N2CCN(C(=O)Cn3c(=O)oc4cc(S(=O)(=O)N5CCCC5)ccc43)CC2)c1,16µM*,14%,13%,12µM*,30
CN(C)C(CNC(=O)CSc1nc2sc3c(c2c(=O)n1C)CCCC3)c1ccccc1 (stereo not drawn),23µM*,-20%,-9%,21µM*,-1
Cc1ccc(CN2CCN(CC(=O)N/N=C/c3ccccc3F)CC2)cc1,-1%,-1%,14%,1%,?
Cc1cc(C)n(CCC(=O)N2c3ccccc3CC2C)n1 (stereo not drawn),?,-3%,-6%,?,-2
CCOC(=O)N1CCN(C(=O)CSc2ccc3nnc(CCNC(=O)c4ccc(OC)cc4)n3n2)CC1,-2%,-1%,?,?,-4
CCCC(=O)N1c2nc(C(C)C)nn2C2(CCCCC2)[C@@H]2CCCC[C@@H]21,10µM*,·,·,9.2µM*,·
CCN(Cc1ccccc1)C(=O)CN1C(=O)COc2ccc(S(=O)(=O)NC3CCCC3)cc21,16µM*,-4%,6%,?,-1
O=C(Nc1cc(Cl)ccc1Cl)N1CCCC1,21µM*,17%,18%,18µM*,-26
O=C(Nc1ccc(F)cc1)N[C@@H]1CC[C@@H](CCn2cc(-c3ccc(F)cc3)nn2)O[C@@H]1CO,?,16%,10%,-4%,23
Cc1ccc(-c2nc3ccccc3[nH]2)cc1NC(=O)c1ccco1,-25%,5%,16%,?,-9
Cc1cc(S(=O)(=O)NCC(C)C)ccc1OCC(=O)NCc1ccco1,-14%,-3%,-17%,-25%,-3
CCOC(=O)C[C@H]1c2ccccc2S(=O)(=O)N1Cc1cc(OC)c(OC)c(OC)c1,15µM*,-2%,-2%,10µM*,0

# Bioassay records (PubChem)
